Laboratory results from the supplement of paper PMC6992640.
± gives the standard deviation of the averaged measurements.

Assays:
Assay in all cases: cell viability (% of vehicle); higher = less cytotoxic
HCI01 [1] = cells of a triple-negative basal-like breast cancer xenograft; conditions: 1 µM; 72 h
UCD52 [2] = cells of a triple-negative basal-like breast cancer xenograft; conditions: 1 µM; 72 h
WHIM2 [3] = cells of a triple-negative basal-like breast cancer xenograft; conditions: 1 µM; 72 h
WHIM30 [4] = cells of a triple-negative basal-like breast cancer xenograft; conditions: 1 µM; 72 h
HCI01 [5] = conditions: 10 µM; 72 h
HCI03 = cells of an ER-positive luminal breast cancer xenograft; conditions: 10 µM; 72 h
HCI09 = cells of a triple-negative luminal androgen receptor type breast cancer xenograft; conditions: 10 µM; 72 h
HCI11 = cells of an ER-positive luminal breast cancer xenograft; conditions: 10 µM; 72 h
HCI13 = cells of an ER-positive luminal breast cancer xenograft; conditions: 10 µM; 72 h
HCI16 = cells of a triple-negative basal-like breast cancer xenograft; conditions: 10 µM; 72 h
UCD52 [6] = conditions: 10 µM; 72 h
WHIM2 [7] = conditions: 10 µM; 72 h
WHIM30 [8] = conditions: 10 µM; 72 h

Compound	cell viability (HCI01 [1])	cell viability (UCD52 [2])	cell viability (WHIM2 [3])	cell viability (WHIM30 [4])	cell viability (HCI01 [5])	cell viability (HCI03)	cell viability (HCI09)	cell viability (HCI11)	cell viability (HCI13)	cell viability (HCI16)	cell viability (UCD52 [6])	cell viability (WHIM2 [7])	cell viability (WHIM30 [8])
CCN(CC)CCNC(=O)c1c(C)[nH]c(C=C2C(=O)Nc3ccc(F)cc32)c1C.O=C(O)CC(O)C(=O)O [Sunitinib malate]	73.4	64.6	96	69.2	37.7 ± 18	73.6	11.3 ± 0.53	111	58.1 ± 1.6	128	15.3 ± 1.1	31.7 ± 12	41.7 ± 11
Cc1cc(-n2c(=O)[nH]c(=O)n(C)c2=O)ccc1Oc1ccc(SC(F)(F)F)cc1 [Toltrazuril]	90.8	97.6	105	90.8	75.8 ± 1.2	132	61.9 ± 18	84	117 ± 11	115	79.5 ± 4.9	41.3 ± 3.9	98.6 ± 14
CNCCC(Oc1ccc(C(F)(F)F)cc1)c1ccccc1.Cl (stereo unspecified) [Fluoxetine HCl]	91.1	75.6	99.1	84.1	98.1 ± 5	98.4	84.6 ± 29	75.2	104 ± 12	58.6	47.8 ± 1.9	44.9 ± 6	65.9 ± 10
Cc1c(Cl)cccc1Nc1ccccc1C(=O)O [Tolfenamic Acid]	95.9	102	106	92.6	100 ± 30	118	80.6 ± 9.7	91.9	71.1 ± 33	103	70.7 ± 3.2	41.7 ± 14	77.7 ± 3.3
Cl.Cl.Fc1ccc(C(c2ccc(F)cc2)N2CCN(CC=Cc3ccccc3)CC2)cc1 [Flunarizine 2HCl]	106	94.1	101	88.9	106 ± 20	82.4	82.2 ± 42	96.5	75.4 ± 9.1	106	46.7 ± 2.5	38.9 ± 12	87.3 ± 8.5
Cc1ccc(C(=O)N(CCCN)C(c2nc3cc(Cl)ccc3c(=O)n2Cc2ccccc2)C(C)C)cc1 (stereo unspecified)	98.7	47.7	62.5	78	34.6 ± 0.75	41.2	22.4 ± 2.7	56.8	38.3 ± 4	45.5	122 ± 8.3	34.8 ± 0.98	39.8 ± 4
Cl.Nc1ccn(C2OC(CO)C(O)C2O)c(=O)n1 (stereo unspecified) [Cytarabine hydrochloride]	71.5	114	86.3	90.1	75.2 ± 11	105	122 ± 36	147	61.5 ± 3.5	73.9	105 ± 5.7	58 ± 8.3	81.1 ± 11
CO[C@H]1/C=C/O[C@@]2(C)Oc3c(C)c(O)c4c(O)c(c(/C=N/N5CCN(C6CCCC6)CC5)c(O)c4c3C2=O)NC(=O)/C(C)=C\C=C\[C@H](C)[C@H](O)[C@@H](C)[C@@H](O)[C@@H](C)[C@H](OC(C)=O)[C@@H]1C [Rifapentine]	93.7	88.8	104	95.8	47.7 ± 28	120	26.9 ± 5.9	104	133 ± 18	122	77.4 ± 4.6	53.9 ± 24	117.8 ± 0.39
COc1cc(Nc2ncc(F)c(Nc3ccc4c(n3)N(COP(=O)(O)O)C(=O)C(C)(C)O4)n2)cc(OC)c1OC [Fostamatinib (R788)]	116	92.3	79	112	88.3 ± 8.6	102	87.2 ± 7	61	74.5 ± 1	65	55.7 ± 3.7	58.1 ± 4.2	86.6 ± 6.6
COc1cc2nccc(Oc3ccc(NC(=O)Nc4cc(C)on4)c(Cl)c3)c2cc1OC [Tivozanib (AV-951)]	91	61.4	94.3	85.1	85.4 ± 37	80	67 ± 50	75.1	60.9 ± 7.7	69.7	81.1 ± 22	61.7 ± 18	57.6 ± 2.1
CC(C)(C)NC(=O)C1CC2CCCCC2CN1CC(O)C(Cc1ccccc1)NC(=O)C(CC(N)=O)NC(=O)c1ccc2ccccc2n1.CS(=O)(=O)O (stereo unspecified) [Saquinavir mesylate]	96.9	89.5	105	99.4	101 ± 20	104	57.7 ± 51	95.3	38.63 ± 0.17	63.8	50.4 ± 0.71	36.3 ± 2.6	103 ± 3.5
CN1CCN(c2ccc(C(=O)/N=c3\[nH][nH]c4ccc(Cc5cc(F)cc(F)c5)cc34)c(NC3CCOCC3)c2)CC1 [Entrectinib]	92.3	72.6	81.7	71.9	28.2 ± 2.5	59.8	22.8 ± 0.65	48.9	41 ± 5.5	58.5	36.98 ± 0.05	42.6 ± 4.1	41.8 ± 12
Clc1ccc(COC(Cn2ccnc2)c2ccc(Cl)cc2Cl)c(Cl)c1.O=[N+]([O-])O (stereo unspecified) [Miconazole Nitrate]	100	96.9	111	95.9	32 ± 8.9	93.1	27.3 ± 7.1	79.9	56.9 ± 7.8	113	48.6 ± 5.8	37 ± 9.7	128 ± 2
CCOC(=O)C1=C(COCCN)NC(C)=C(C(=O)OC)C1c1ccccc1Cl (stereo unspecified) [Amlodipine]	103	93.7	101	90.2	70.6 ± 31	86.4	50.5 ± 42	100	32.2 ± 4.1	69.9	27.6 ± 4	31.9 ± 10	73.4 ± 12
COC(=O)NC(C(=O)N1CCCC1c1ncc(-c2ccc(-c3ccc(-c4cnc(C5CCCN5C(=O)C(NC(=O)OC)C(C)C)[nH]4)cc3)cc2)[nH]1)C(C)C (stereo unspecified)	85.1	82.6	93.7	82.8	79.8 ± 2.9	99.6	42.7 ± 35	72.6	131 ± 110	87.2	62.3 ± 1.2	58.8 ± 6.8	102 ± 11
CNC(=O)c1cc(Oc2ccc(NC(=O)Nc3ccc(Cl)c(C(F)(F)F)c3)cc2)ccn1.Cc1ccc(S(=O)(=O)O)cc1 [Sorafenib Tosylate]	90.6	74.5	81.7	65.2	22 ± 0.23	65.5	14.6 ± 7	63.9	55.5 ± 31	45.9	82.6 ± 1	32.2 ± 0.44	41.9 ± 18
COC(=O)C1=C(C)NC(C)=C(C(=O)OCCN(C)Cc2ccccc2)C1c1cccc([N+](=O)[O-])c1.Cl (stereo unspecified) [Nicardipine HCl]	108	94.4	93.5	100	66 ± 2.2	99.9	35.5 ± 4.3	65.4	55.4 ± 8.6	126	55.37 ± 0.27	48.8 ± 8.4	80 ± 5.5
Nc1ncn(C2OC(CO)C(O)C2O)c(=O)n1 (stereo unspecified) [5-Azacytidine]	91.5	70.1	91.3	93.9	59.1 ± 13	85	27.2 ± 6.3	170	53.1 ± 9.2	103	53.4 ± 3.7	35.1 ± 14	198 ± 19
CN1CCN(CCOc2cc(OC3CCOCC3)c3c(Nc4c(Cl)ccc5c4OCO5)ncnc3c2)CC1 [Saracatinib (AZD0530)]	67.9	38.7	33.9	57.5	63.85 ± 0.43	48.7	68.3 ± 18	105	53 ± 1.4	69.1	43.8 ± 5.4	40.2 ± 11	84.6 ± 3.6
Oc1c(Cl)cc(Cl)c2cccnc12 [Chloroxine]	93.2	96.7	96.5	71.6	36.5 ± 3.6	56.7	28.7 ± 2.7	69.7	65 ± 15	130	120 ± 88	79.7 ± 55	48.9 ± 4.8
CC[C@H](C)[C@H]1O[C@]2(CC[C@@H]1C)C[C@@H]1C[C@@H](C/C=C(\C)[C@@H](O[C@H]3C[C@H](OC)[C@@H](O[C@H]4C[C@H](OC)[C@@H](O)[C@H](C)O4)[C@H](C)O3)[C@@H](C)/C=C/C=C3\CO[C@@H]4[C@H](O)C(C)=C[C@@H](C(=O)O1)[C@]34O)O2 [Ivermectin]	90.6	57.6	86.6	73.3	38.3 ± 8	81.2	20 ± 3.4	81	37.6 ± 8.1	82.9	76.3 ± 3	40.5 ± 7.1	36.2 ± 3
Cn1cnc2c(F)c(Nc3ccc(Br)cc3F)c(C(=O)NOCCO)cc21	71.6	59.9	80.7	69.9	84.1 ± 12	90.7	65.6 ± 13	76.4	70.9 ± 7.1	79.6	59.8 ± 8.5	55.2 ± 20	106 ± 14
Nc1ccn(C2OC(CO)C(O)C2O)c(=O)n1 (stereo unspecified) [Cytarabine]	75	106	87.1	80.9	65 ± 1.2	101	94.2 ± 1.1	136	76.4 ± 11	83.3	91.4 ± 17	58.4 ± 8.6	86.07 ± 0.15
COc1ccccc1OCCNCC(O)COc1cccc2[nH]c3ccccc3c12 (stereo unspecified) [Carvedilol]	92.5	99.9	91.3	111	97.88 ± 0.3	69.9	75.9 ± 8.1	88.7	123.82 ± 0.064	127	44 ± 1.3	46.1 ± 3.3	102.1 ± 0.59
O=C(NN=Cc1ccc([N+](=O)[O-])o1)c1ccc(O)cc1 [Nifuroxazide]	78.8	91.1	95.3	77.5	63.5 ± 47	128	37 ± 17	82	62.8 ± 15	91.7	62.2 ± 28	94.9 ± 15	79.2 ± 5.8
CC(C)Nc1cc(-c2c[nH]c(C(=O)NC(CO)c3cccc(Cl)c3)c2)c(Cl)cn1 (stereo unspecified)	84.8	59.1	72.7	78.4	39 ± 8.9	135	36.8 ± 21	81.7	43.5 ± 2.5	106	56.5 ± 4	45.3 ± 6.3	104 ± 10
CC(C)C(=O)OCC(=O)[C@@]12O[C@H](C3CCCCC3)O[C@@H]1C[C@H]1[C@@H]3CCC4=CC(=O)C=C[C@]4(C)[C@H]3[C@@H](O)C[C@@]12C [Ciclesonide]	115	127	81.6	145	67.6 ± 23	76.3	50.6 ± 24	90.1	48.9 ± 2.2	122	46.7 ± 24	36 ± 1.9	100 ± 16
